PPARg SRC2 recr: promotes SRC-2 coactivator recruitment by human PPARgamma. activation, % at 8 µM. hit rate 0.34% among 200,000. PPARgamma LBD-SRC-2 recruitment, biochemical
Target sequence (P37231 whole entry, looked up, the tested form may be a part): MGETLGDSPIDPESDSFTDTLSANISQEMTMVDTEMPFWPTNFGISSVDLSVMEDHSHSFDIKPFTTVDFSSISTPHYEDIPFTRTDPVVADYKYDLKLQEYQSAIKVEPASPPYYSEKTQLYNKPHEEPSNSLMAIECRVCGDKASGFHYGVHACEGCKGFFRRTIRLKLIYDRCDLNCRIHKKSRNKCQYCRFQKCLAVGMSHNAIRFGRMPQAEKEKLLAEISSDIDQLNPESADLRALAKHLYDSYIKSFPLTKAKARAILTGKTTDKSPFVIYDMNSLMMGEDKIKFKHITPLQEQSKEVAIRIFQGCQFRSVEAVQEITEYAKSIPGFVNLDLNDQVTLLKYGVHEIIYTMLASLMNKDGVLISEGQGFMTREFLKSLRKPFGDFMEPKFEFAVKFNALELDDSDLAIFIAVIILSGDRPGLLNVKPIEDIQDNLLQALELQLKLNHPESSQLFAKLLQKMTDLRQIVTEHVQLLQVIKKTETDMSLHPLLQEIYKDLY
SRC3 TRFRET art: counter-screen for PPARgamma SRC-3 recruitment agonists: TR-FRET artefact; TR-FRET ratio at 8 µM; hit rate 0.39% among 99,000; AID 1048; PPARgamma/SRC-3 format; hits give high values; in the data active means TR-FRET ratio above about 2000
PPARg SRC-1 ag: agonists of human PPARgamma SRC-1 coactivator recruitment. P37231. PPARgamma-SRC-1 coactivator recruitment biochemical assay. activation, % at 8 µM. hit rate 0.41% among 200,000; in the data active means activation above about 19%
SRC1 TRFRET art: counter-screen for PPARgamma SRC-1 recruitment agonists: TR-FRET artefact; TR-FRET detection artefact counter-screen, emission ratio; hits give high values; TR-FRET ratio at 8 µM; hit rate 0.34% among 99,000; in the data active means TR-FRET ratio above about 2300
TR-FRET SRC-2 ct: TR-FRET artefact, counter-screen to PPARgamma/SRC-2 agonist assay; hits give high values; TR-FRET ratio at 8 µM; hit rate 0.4% among 200,000; in the data active means TR-FRET ratio above about 2000
PPARg SRC3 recr: agonists of human PPARgamma SRC-3 coactivator recruitment | P37231 | biochemical PPARgamma/SRC-3 coactivator recruitment assay | activation, % at 8 µM | hit rate 0.26% among 200,000; in the data active means activation above about 23%
PPARg SRC2 ag: human PPARgamma SRC-2 recruitment agonism, confirmation | shares compounds with PPARg SRC3 recr | biochemical SRC-2 recruitment by PPARgamma | activation, % at 8 µM | hit rate 52% among 790 | AID 1297
PPARg SRC1 ag: human PPARgamma SRC-1 recruitment agonism, confirmation. PPARgamma–SRC-1 coactivator recruitment biochemical assay. AID 1300. shares compounds with PPARg SRC3 recr. activation, % at 8 µM. hit rate 43% among 790; in the data active means activation above about 20%
PPARg SRC3 ag: confirmation of agonists of SRC-3 recruitment by human PPARgamma. AID 1301. activation, % at 8 µM. hit rate 29% among 790. biochemical PPARgamma-SRC-3 coactivator recruitment, agonist mode. shares compounds with PPARg SRC3 recr; in the data active means activation above about 24%
Each line names hits and unclear results; the compound was inactive in the other large screens (follow-up assays come after a bar, where shown). Compounds with a hit are over-represented: about 0.9% of the library has one in this group of screens. Unless noted, no stated cut-off is given here; in the data, active means activation above about 22%; inactive means the rest.

C=CCCCCCCCC(=O)OC	PPARg SRC-1 ag 22 | PPARg SRC2 ag inactive | PPARg SRC1 ag inactive | PPARg SRC3 ag inactive
Cc1cc(C)n(-c2cccc(F)n2)n1	none
Cc1ccccc1NC(=S)N(CCCN1CCCCC1)Cc1ccco1	none
COc1ccc(/C=N/NC(=O)c2ccc3ccccc3c2)cc1OS(=O)(=O)c1ccc(NC(C)=O)cc1	none (no result: SRC3 TRFRET art, SRC1 TRFRET art)
CC(C)NC(=O)C1CCN(C2CCN(C(=O)c3scc4c3CCCC4)CC2)CC1	none
COc1ccccc1/C=N/NC(=O)Cn1cnc([N+](=O)[O-])n1	none
Cc1ccc(C(C)NC(=O)/C(C#N)=C\c2c(C)[nH]c3ccccc23)cc1 (configuration not stated)	PPARg SRC-1 ag 19 (no result: SRC3 TRFRET art, SRC1 TRFRET art) | PPARg SRC2 ag inactive | PPARg SRC1 ag inactive | PPARg SRC3 ag inactive
CCC(OC(=O)c1cc2sccc2n1C)C(=O)NCC1CCCO1 (configuration not stated)	PPARg SRC-1 ag 22 (no result: SRC3 TRFRET art, SRC1 TRFRET art) | PPARg SRC2 ag inactive | PPARg SRC1 ag inactive | PPARg SRC3 ag inactive
O=C(CCCCCN1C(=O)c2cccc3cccc(c23)C1=O)NCCO	none
CC(C)Sc1oc(-c2ccco2)nc1S(=O)(=O)c1ccccc1	PPARg SRC2 recr 46, PPARg SRC-1 ag 19, TR-FRET SRC-2 ct 2119, PPARg SRC3 recr 28 (no result: SRC3 TRFRET art, SRC1 TRFRET art) | PPARg SRC2 ag 55 | PPARg SRC1 ag 46 | PPARg SRC3 ag 35
CSCC[C@H](NC(=O)COc1ccc(Cl)cc1)c1nc2ccccc2[nH]1	none
c1csc(-c2csc(-c3cccs3)n2)c1	none (no result: SRC3 TRFRET art, SRC1 TRFRET art)
Cc1ccc2[nH]c3c(=S)nc[nH]c3c2c1	PPARg SRC2 recr 38, SRC3 TRFRET art 2834, PPARg SRC-1 ag 23, TR-FRET SRC-2 ct 2733 | PPARg SRC2 ag inactive | PPARg SRC1 ag inactive | PPARg SRC3 ag inactive
CCCC(=O)Nc1ccc(Cc2ccc(NC(=O)CCC)c(C(=O)O)c2)cc1C(=O)O	none
COc1ccc2nc(SCC(=O)N3CCCCC3)c(C#N)cc2c1	none
CC1=C(C(=O)OCC(C)C)C2(O)C(=O)c3ccccc3C2(O)N1 (configuration not stated)	none
C(=N\Nc1nc2ccccc2[nH]1)/c1ccc2c(c1)OCO2	PPARg SRC-1 ag 22, TR-FRET SRC-2 ct 2021 | PPARg SRC2 ag inactive | PPARg SRC1 ag inactive | PPARg SRC3 ag inactive
Cc1ccc(C)n1-c1ccc(-c2nnc3n2CCCCC3)s1	PPARg SRC-1 ag 27 (no result: SRC3 TRFRET art, SRC1 TRFRET art) | PPARg SRC2 ag 23 | PPARg SRC1 ag 22 | PPARg SRC3 ag inactive
Cc1ccc(OC/C(O)=C(\C#N)c2nc3ccccc3s2)cc1	none
O=C(CSc1ccc(-c2nc3ccccc3[nH]2)cn1)Nc1ccc(S(=O)(=O)N2CCCC2)cc1	none
COC(=O)c1ccc(NC(=S)N2CCN(Cc3ccccc3OC)CC2)cc1	none
Cc1c(C(=O)NC(=S)Nc2ccc(N3CCOCC3)cc2)cccc1[N+](=O)[O-]	none
Cc1cc(C)c(NC(=O)CSc2nnc(SCC(=O)Nc3c(C)cc(C)cc3C)n2N)c(C)c1	none (no result: SRC3 TRFRET art, SRC1 TRFRET art)
O=C(O)CSc1nc(-c2ccccc2)nc2c1oc1ccccc12	none (no result: SRC3 TRFRET art, SRC1 TRFRET art)
Cn1c(=O)cc(SCC(=O)NCCCN2CCN(c3ccc(F)cc3)CC2)c2ccccc21	PPARg SRC2 recr 95, PPARg SRC-1 ag 97, TR-FRET SRC-2 ct 4545, PPARg SRC3 recr 134 (no result: SRC3 TRFRET art, SRC1 TRFRET art) | PPARg SRC2 ag 51 | PPARg SRC1 ag 34 | PPARg SRC3 ag 36
Fc1ccccc1CSc1ncnc2c1oc1ccccc12	PPARg SRC-1 ag 46, TR-FRET SRC-2 ct 2035, PPARg SRC3 recr 51 (no result: SRC3 TRFRET art, SRC1 TRFRET art) | PPARg SRC2 ag 49 | PPARg SRC1 ag 38 | PPARg SRC3 ag 32
Cc1ccc(Sc2ccc(NC(=O)c3ccc(S(C)(=O)=O)cc3Cl)cc2)cc1	PPARg SRC-1 ag 54, PPARg SRC3 recr 33 (no result: SRC3 TRFRET art, SRC1 TRFRET art) | PPARg SRC2 ag 24 | PPARg SRC1 ag 21 | PPARg SRC3 ag inactive
CN(C)c1ccc(NC(=O)CSc2nc(N)c(C(=O)Nc3ccc(N(C)C)cc3)s2)cc1	PPARg SRC2 recr 24 (no result: SRC3 TRFRET art, SRC1 TRFRET art) | PPARg SRC2 ag inactive | PPARg SRC1 ag inactive | PPARg SRC3 ag inactive

Compound activity from PubChem BioAssay.
